Among all 54,000 sequences or so, about 3,300 (6.1%) were called active. Rule as the data show it: active = GI50 up to about 1.1 µM and inactive = higher. Only a sample is shown. Measured potencies and affinities stand elsewhere.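 Tested at 5 concentrations; 48 h exposure; 96-well plates; endpoints linearly interpolated, else capped at highest concentration. Here, GI50 denotes the concentration required for 50% inhibition of growth.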
test system: Malme-3M; test: NCI tumour cell line growth inhibition, 48 h

Row | Substance | GI50 [nM]
1 | [Bis(aminomethyl)pentamethylenesilane]tetrachloropaltinum(IV), CHEMBL2146204 | 1220
2 | [Bis(aminomethyl)tetramethylenesilane]dichloropaltinum(II), CHEMBL2146205 | 8590
3 | [Bis(aminomethyl)dimethylsilane]tetrachloroplatinum(IV), CHEMBL2146190 | 2770
4 | [Bis(aminomethyl)tetramethylenesilane]tetrachloropaltinum(IV), CHEMBL2146189 | 1620
5 | cis-Bis[[(trimethylsilyl)methyl]amino]tetrachloroplatinum(IV), CHEMBL2146191 | 2250
6 | mu-(1,7-nanodiamine-N,N')bis-(cis-aminedichloroplatimum (II)), CHEMBL2146215 | 2410
7 | [Bis(aminomethyl)diethylsilane]tetrachloroplatinum(IV), CHEMBL2146203 | 1220
8 | CISPLATIN, CHEMBL11359 | 1600
9 | [Bis(aminomethyl)ethylmethylsilane]tetrachloroplatinum(IV), CHEMBL2146192 | 2080
10 | [Bis(aminomethyl)pentamethylenesilane]dichloropaltinum(II), CHEMBL2146202 | 1540
11 | [Bis(aminomethyl)dimethylsilane]dichloroplatinum (II), CHEMBL2146201 | 17700
